# In PubChem BioAssay AID1645838 (ICCB-Longwood Screening Facility, Harvard Medical School, 2021):
# Out of some 2,000 compounds screened, about 100 (5%) were called active. Rule as the data show it: active = z-score above about 2; inactive = the rest. The list comes from a sample in which actives are over-represented; it also holds similar structures and randomly drawn compounds.
# Experiment: supercomplex reporter luminescence per Hoechst cell count – Hoechst nuclei count (AID 1645838);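 also: control cybrid cells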;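 as to z-score: higher means more mitochondrial supercomplex formation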
# Details: Cells, luminescence/Hoechst cell count ratio; for z-score: stronger effect = higher value; for cell count: measured here: cell number, Hoechst nuclei count
# [1] = library stock concentration (final well concentration not given) 80 uM
# [2] = library stock concentration (final well concentration not given) 400 uM
# [3] = library stock concentration (final well concentration not given) 2 mM
# [4] = library stock concentration (final well concentration not given) 10 mM
# [5] = library stock concentration (final well concentration not given) 46 uM
# [6] = library stock concentration (final well concentration not given) 1.67 mM
# [7] = library stock concentration (final well concentration not given) 278 uM
smiles,measurement,setting,value
CC(O)C(O)C1CNc2nc(N)[nH]c(=O)c2N1 (stereo not drawn),outcome,library stock 10 mM,inactive; censored for cell count
same,z-score,[1],-0.395 (inactive)
same,z-score,[2],-0.667 (inactive)
same,z-score,[3],-0.491 (inactive)
same,cell count,[1],5380
same,cell count,[2],5520
same,cell count,[3],4750
C#C[C@]1(O)CC[C@@H]2[C@@H]3CCc4cc(O)ccc4[C@@H]3CC[C@@]21C,z-score,[1],-0.386 (inactive)
same,z-score,[2],-0.396 (inactive)
same,z-score,[3],-0.217 (inactive)
same,z-score,[4],-0.397 (inactive)
same,cell count,[1],5910
same,cell count,[2],5660
same,cell count,[3],5810
same,cell count,[4],5370
C[C@H](CCCO)[C@H]1CC[C@H]2[C@@H]3[C@H](O)C[C@H]4C[C@H](O)CC[C@]4(C)[C@H]3C[C@H](O)[C@]12C,z-score,,-0.0135 (inactive)
same,cell count,,5570
CC(=NNC(=O)c1cccc(S(=O)(=O)N2CCOCC2)c1)c1cc(Cl)ccc1O,outcome,library stock 278 µM,inactive; censored for cell count
same,z-score,[5],-0.349 (inactive)
same,z-score,[6],3.11 (active)
same,z-score,[4],3.02 (active)
same,cell count,[5],7290
same,cell count,[6],2520
same,cell count,[4],1770
O=C(O)c1cccc(S(=O)(=O)N2CCc3ccccc3C2)c1,z-score,[1],-0.371 (inactive)
same,z-score,[2],0.24 (inactive)
same,z-score,[3],-0.13 (inactive)
same,z-score,[4],0.0481 (inactive)
same,cell count,[1],5540
same,cell count,[2],4830
same,cell count,[3],5230
same,cell count,[4],4980
O=C(Nc1cccc(Br)c1)c1cccc(S(=O)(=O)N2CCCCCC2)c1,z-score,[5],-0.0641 (inactive)
same,z-score,[7],0.273 (inactive)
same,z-score,[6],0.0446 (inactive)
same,z-score,[4],-0.0353 (inactive)
same,cell count,[5],6460
same,cell count,[7],6210
same,cell count,[6],6270
same,cell count,[4],5890
O=C(O)CCCCCC[C@@H]1[C@@H](CC[C@@H](O)CCc2cccc(C(F)(F)F)c2)[C@H](O)C[C@@H]1O,z-score,,-0.0245 (inactive)
same,cell count,,4710
COc1ccc(-c2nc3cc(F)ccc3s2)cc1OC,z-score,,-0.706 (inactive)
same,cell count,,5090
O=C(/C=C/c1cccc(C(=O)NO)c1)NO,z-score,,3.39 (active)
same,cell count,,4470
COc1ccc(/C=C/C(=O)Nc2c(O)cccc2C(=O)O)cc1OC,z-score,,-0.476 (inactive)
same,cell count,,5390
O=C(O)/C=C/c1ccc(O)c(O)c1,z-score,,-0.483 (inactive)
same,cell count,,5860
CCCCCCCCCC(=O)N[C@@H](CN1CCOCC1)[C@@H](O)c1ccccc1,z-score,,0.0636 (inactive)
same,cell count,,5620
CO[C@H]1C[C@@H]2CC[C@@H](C)[C@@](O)(O2)C(=O)C(=O)N2CCCC[C@H]2C(=O)O[C@H]([C@@H](C)C[C@@H]2CC[C@@H](O)[C@H](OC)C2)CC(=O)[C@H](C)/C=C(\C)[C@@H](O)[C@@H](OC)C(=O)[C@H](C)C[C@H](C)/C=C/C=C/C=C/1C,z-score,,2.24 (active)
same,cell count,,4010
COC1C[C@@H]2CCC(C)[C@@](O)(O2)C(=O)C(=O)N2CCCC[C@@H]2C(=O)O[C@@H](C(C)CC2CCC(n3cnnn3)C(OC)C2)CC(=O)C(C)C=C(C)C(O)C(OC)C(=O)C(C)CC(C)C=CC=CC=C1C (stereo partly drawn),z-score,[1],0.366 (inactive)
same,z-score,[2],0.334 (inactive)
same,z-score,[3],0.739 (inactive)
same,z-score,[4],1.14 (inactive)
same,cell count,[1],4410
same,cell count,[2],4360
same,cell count,[3],4240
same,cell count,[4],3590
COC1CC2CCC(C)C(O)(O2)C(=O)C(=O)N2CCCCC2C(=O)OC(C(C)CC2CCC(O)C(OC)C2)CC(=O)C(C)C=C(C)C(O)C(OC)C(=O)C(C)CC(C)C=CC=CC=C1C (stereo not drawn),z-score,[1],0.756 (inactive)
same,z-score,[2],0.731 (inactive)
same,z-score,[3],1.2 (inactive)
same,z-score,[4],1.21 (inactive)
same,cell count,[1],2980
same,cell count,[2],3130
same,cell count,[3],2660
same,cell count,[4],2720
Cc1ccc(C(=O)Nc2ccc(Oc3cc4cnn(C)c4cc3-c3cn[nH]c3)c(F)c2)c(=O)n1-c1ccc(F)cc1,z-score,[5],-0.888 (inactive)
same,z-score,[7],-0.95 (inactive)
same,z-score,[6],-1.73 (inactive)
same,z-score,[4],-2.48 (inactive)
same,cell count,[5],7640
same,cell count,[7],6950
same,cell count,[6],7070
same,cell count,[4],6390
CC/C=C\C/C=C\C/C=C\C/C=C\C/C=C\CCCC(=O)O[C@H](COCCCCCCCCCCCCCCCC)COP(=O)([O-])OCC[N+](C)(C)C,z-score,,-1.23 (inactive)
same,cell count,,5300
CCCCC[C@H](O)/C=C/[C@@H]1[C@@H](C/C=C\CCCC(=O)NC(CO)CO)[C@@H](O)C[C@H]1O,z-score,,-0.166 (inactive)
same,cell count,,5460
Cn1cc(CNCC2CCN(c3ncc(C(=O)NO)cn3)CC2)c2ccccc21,outcome,library stock 400 µM,inactive; censored for cell count
same,outcome,library stock 2 mM,inactive; censored for cell count
same,outcome,library stock 10 mM,inactive; censored for cell count
same,z-score,[1],10.5 (active)
same,cell count,[1],1710
CN1CCc2c(c3ccccc3n2Cc2ccc(C(=O)NO)cc2)C1,z-score,[5],-0.165 (inactive)
same,z-score,[7],-0.118 (inactive)
same,z-score,[6],-0.0772 (inactive)
same,z-score,[4],0.0302 (inactive)
same,cell count,[5],5170
same,cell count,[7],5040
same,cell count,[6],4790
same,cell count,[4],4770
COc1cc(C(=O)NS(=O)(=O)c2ccccc2C)ccc1Cc1cn(C)c2ccc(NC(=O)OC3CCCC3)cc12,z-score,,-0.169 (inactive)
same,z-score,[1],-0.186 (inactive)
same,z-score,[2],0.251 (inactive)
same,z-score,[3],-0.394 (inactive)
same,z-score,[4],0.0319 (inactive)
same,cell count,,4650
same,cell count,[1],5870
same,cell count,[2],5520
same,cell count,[3],5910
same,cell count,[4],4990
Nc1nc(OC(c2ccc(-c3cccc(F)c3)cc2)C(F)(F)F)cc(-c2ccc(CC(N)C(=O)O)cc2)n1 (stereo not drawn),z-score,[1],-0.00893 (inactive)
same,z-score,[2],-0.406 (inactive)
same,z-score,[3],-0.0477 (inactive)
same,z-score,[4],-0.333 (inactive)
same,cell count,[1],4780
same,cell count,[2],5340
same,cell count,[3],4660
same,cell count,[4],4880
CCCCCC(=O)CC[C@H]1C(=O)C[C@H](O)[C@@H]1C/C=C\CCCC(=O)O,z-score,,0.618 (inactive)
same,cell count,,5420
COc1cc(NS(C)(=O)=O)ccc1Nc1c2ccccc2nc2ccccc12,outcome,library stock 2 mM,inactive; censored for cell count
same,outcome,library stock 10 mM,inactive; censored for cell count
same,z-score,[1],0.627 (inactive)
same,z-score,[2],2.51 (active)
same,cell count,[1],4290
same,cell count,[2],2280
CN1CCN(c2ccc(Nc3c4ccccc4nc4ccccc34)cc2)CC1,outcome,library stock 2 mM,inactive; censored for cell count
same,outcome,library stock 10 mM,inactive; censored for cell count
same,z-score,[5],0.226 (inactive)
same,z-score,[1],-0.0401 (inactive)
same,z-score,[7],0.109 (inactive)
same,z-score,[2],1.07 (inactive)
same,z-score,[6],0.208 (inactive)
same,cell count,[5],6220
same,cell count,[1],5080
same,cell count,[7],5990
same,cell count,[2],4020
same,cell count,[6],6120
CS(=O)(=O)Nc1ccc([N+](=O)[O-])cc1Oc1ccccc1,z-score,,1.64 (inactive)
same,cell count,,4310
COCC(c1ccc(C(F)(F)F)cc1)N1CCN(C2(C)CCN(C(=O)c3c(C)ncnc3C)CC2)CC1C (stereo not drawn),z-score,[1],-0.275 (inactive)
same,z-score,[2],-0.0621 (inactive)
same,z-score,[3],-0.0993 (inactive)
same,z-score,[4],0.309 (inactive)
same,cell count,[1],6100
same,cell count,[2],5370
same,cell count,[3],5980
same,cell count,[4],5030
